Experimental data taken from PubChem BioAssay AID624246 (National Center for Advancing Translational Sciences (NCATS), 2012).
About 100 (0.027%) of roughly 370,000 compounds were called active. Calls follow the shape of the dose curve; as a rule, active = well fitted inhibition curve with a large enough effect in the polarisation, with a control signal flat; inconclusive = small, poorly fitted or top-dose-only effect, or effect the other way, or a change in a side signal; inactive = no such curve, though single readings can be large or run the other way; the % refers to the polarisation. Only a selection was taken, and actives are over-represented in it overall.

target: Transcriptional regulator ERG (Homo sapiens) (UniProt P11308); test: qHTS for Small Molecule Inhibitors of the ERG Ets/DNA interaction; conditions: fluorescence polarization, His-ERG Ets domain / labelled DNA; series mostly up to 76.9 µM; FP activity, negative = inhibition: at the top concentration; also: % of control where 0% means no effect
Sequence (P11308 whole entry, looked up, the tested form may be a part): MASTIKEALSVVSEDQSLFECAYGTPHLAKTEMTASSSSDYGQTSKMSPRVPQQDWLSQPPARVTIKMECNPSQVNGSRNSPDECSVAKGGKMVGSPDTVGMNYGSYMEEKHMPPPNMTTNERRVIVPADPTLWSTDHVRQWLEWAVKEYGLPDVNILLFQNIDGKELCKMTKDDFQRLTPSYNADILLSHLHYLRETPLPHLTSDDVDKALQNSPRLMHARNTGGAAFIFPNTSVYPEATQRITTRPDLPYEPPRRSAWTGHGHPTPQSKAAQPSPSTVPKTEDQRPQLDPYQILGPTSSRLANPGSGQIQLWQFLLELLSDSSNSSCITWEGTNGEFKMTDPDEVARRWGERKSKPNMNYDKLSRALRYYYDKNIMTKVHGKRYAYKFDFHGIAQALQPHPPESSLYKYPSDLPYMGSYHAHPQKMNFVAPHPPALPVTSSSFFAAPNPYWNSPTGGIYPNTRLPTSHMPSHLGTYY
Description: The Ets family of proteins is a family of ~30 conserved transcription factors defined by the presence of an ~85 amino acid domain referred to as the Ets domain, which mediates sequence-specific DNA binding to a core DNA element GGAA/T.The Ets family member ERG has been linked to several neoplasms. […] More extensive studies of the effects of over-expression of ERG in prostate cells have recently been carried out and have shown that over-expression of ERG results in increased invasion. […] We will carry out a high throughout screen to identify inhibitors of the interaction between ERG and DNA using a fluorescence polarization (FP) assay with a His-tagged ERG Ets domain and fluorescently-labeled DNA probes to develop small molecule inhibitors of this interaction as probes to test this hypothesis and lay the groundwork for the development of targeted therapies against ERG. NIH Molecular Libraries Probe Production Network [MLPCN] NIH Chemical Genomics Center [NCGC] Grant: NS066464 PI Name: John Bushweller, University of Virgina
1.5 ul of protein solution (1 uM ERG domain in 300mM KCl, 50mM Tris-HCl, 1mM EDTA, 1mM DTT, pH 7.5); 20 nl Control plate and compound library plate; 1.5 ul mixture of 5 nM Fluorescein-DNA and 100nM Texas-615-DNA solution in same buffer as above solution; measure fluorescence polarization sequentially for fluorescein (Excitation = 480 nm, Emission = 535s, 535p nm) and Texas red (Excitation = 555 nm, Emission = 632s, 632p nm).

FP activity, negative = inhibition, inactive:
COc1cccc(Cn2c(SCc3ccc(C(=O)N4CCCCC4)cc3)nc3ccncc32)c1 -1.17%
CCN(CCCNC(=O)Cn1ncc2c3ccccc3n(C)c2c1=O)Cc1ccccc1 -2.87%
CCOC(=O)c1ccccc1NC(=O)c1nn(-c2ccc(OC)c(Cl)c2)c(=O)c2c1c1ccccc1n2C -3.65%
COc1ccc(NC(=O)CSC2=Nc3ccccc3C3=NC(CC(=O)NCc4ccccc4OC)C(=O)N23)cc1Cl (configuration not stated) -0.573%
O=C(CCc1ccccc1)NCc1ccc2c(c1)CCN2C(=O)c1ccccc1 -1.84%
Cc1nnc(N2CCC(C(=O)Nc3ccc(F)cc3)CC2)c2nn(-c3ccc(Cl)cc3)c(C)c12 4.61%
Cc1c(CNC2CCCCC2)c(C(=O)O)c(C)n1Cc1cccc(Cl)c1 -2.9%
Cc1ccccc1-c1nc(CS(=O)(=O)CC(=O)Nc2cc(Cl)cc(Cl)c2)c(C)o1 1.85%
Cc1ccc(C(=O)CC2(O)C(=O)N(CCc3ccccc3)c3ccc(Br)cc32)cc1 (configuration not stated) -0.549%
Cc1cccc(C(=O)Nc2ccc(S(=O)(=O)N3CCCCC3c3cccnc3)cc2)c1 (configuration not stated) 3.94%
CCOC(=O)c1ccc2c(c1)N(Cc1cccc(OC)c1)C(=O)c1ccccc1S2(=O)=O -4.86%
Cc1ccc(C)c(Oc2c(C(F)(F)F)oc3c(CN4CCN(C)CC4)c(O)ccc3c2=O)c1 1.61%
COc1cccc(-c2nc(CS(=O)(=O)CC(=O)N3CCN(c4cc(C)ccc4C)CC3)c(C)o2)c1 12.5%
Cc1ccc(CCNC(=O)C2CCN(c3nnc(-n4cccc4CNc4ccc(C)cc4)s3)CC2)cc1 0.384%
Cc1cc(C)cc(OCC(=O)Nc2cc(NC(=O)COc3cc(C)cc(C)c3)cc(C(=O)O)c2)c1 1.28%
Cc1ccccc1C(=O)NCc1nc(-c2ccc(Cl)cc2)no1 -2.03%
CCc1ccc(NC(=O)c2nn(-c3ccc(C)cc3)c(=O)n(C)c2=O)cc1 -0.735%
CC(C)(C)c1ccc(C(=O)Nc2ccc3c(c2)CCCN3C(=O)c2cccs2)cc1 -9.6%
O=C(NCc1ccccc1Cl)C1=Cc2cc(Br)ccc2OC1 3.13%
C/C(CC(=O)NC(C)(C)C)=N\NC(=O)c1ccco1 3.01%
O=C(NC1CC(=O)N(c2ccc(F)cc2)C1)c1cccs1 (configuration not stated) -14.7%
COc1ccccc1NC(=O)CN1C(=O)c2ccccc2Sc2ccc(C(=O)N3CCCC3)cc21 -2.51%
CC(=O)Nc1ccc(NC(=O)CCCc2nc(-c3ccc(C(C)(C)C)cc3)no2)cc1 3.14%
O=C1Cc2cc(S(=O)(=O)Nc3ccc(OC(F)(F)F)cc3)cc3c2N1CCC3 10%
COc1ccc(CNC(=O)CC2Oc3ccc(C)cc3NC2=O)cc1 (configuration not stated) 1.76%
Cc1cc(C)c(NC(=O)CN2C(=O)c3cccnc3Oc3ccc(Cl)cc32)c(C)c1 2.19%
Cc1ccc(Cn2c(CNC(=O)Cc3cccc(C)c3)nc3cccnc32)cc1 -4.25%
